# Data reported in PMC7862700, “An all-to-all approach to the identification of sequence-specific readers for epigenetic DNA modifications on cytosine”.
# Key:
# Experiment in all cases: DAPPL (digital affinity profiling via proximity ligation, sequencing); 10 mM Tris-HCl pH 7.5, 50 mM NaCl, 1 mM DTT, 4% glycerol, room temperature, 30 min; GST-TFs on glutathione beads, 16-mer random dsDNA library, 0.1% formaldehyde crosslink after washing; high values mean tight binding
# FLI1 = molecular target: T1, FLI1 (Homo sapiens, UniProt Q01543 1-452); settings: protein: recombinant; tags: N-terminal GST; dsDNA, one strand shown
# T1 sequence: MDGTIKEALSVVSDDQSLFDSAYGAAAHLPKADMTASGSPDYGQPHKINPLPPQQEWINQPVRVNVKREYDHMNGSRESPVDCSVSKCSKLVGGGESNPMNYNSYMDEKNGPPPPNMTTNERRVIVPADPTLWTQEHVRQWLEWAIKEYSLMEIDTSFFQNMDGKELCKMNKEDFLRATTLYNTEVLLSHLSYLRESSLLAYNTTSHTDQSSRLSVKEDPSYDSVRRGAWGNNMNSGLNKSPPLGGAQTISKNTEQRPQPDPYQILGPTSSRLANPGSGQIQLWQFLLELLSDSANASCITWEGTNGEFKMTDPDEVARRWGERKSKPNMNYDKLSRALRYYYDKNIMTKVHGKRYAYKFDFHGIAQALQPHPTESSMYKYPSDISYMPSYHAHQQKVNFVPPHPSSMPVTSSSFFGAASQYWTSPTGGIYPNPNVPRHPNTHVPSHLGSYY
# In short: (§1)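 Sequencing on an Illumina NextSeq500 followed washing, crosslinking with 0.1% formaldehyde, proximity ligation (BsaI/T4 ligase, 1 h, 37 °C) and PCR amplification of pools that had been incubated for 30 min at room temperature with 200 nmole of a random double-stranded 16-mer DNA library in Tris/NaCl/DTT/glycerol buffer. Each pool held DNA-barcoded human transcription factors, expressed in yeast as GST fusions and captured on glutathione beads, plus a tag-only sample. Binding signal is a hexamer's read frequency for a factor divided by its frequency in the tag-only sample.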
# ELK1 = molecular target: T2, ELK1 (Homo sapiens, UniProt P19419 1-428); settings: protein: recombinant; tags: N-terminal GST; dsDNA, one strand shown
# T2 sequence: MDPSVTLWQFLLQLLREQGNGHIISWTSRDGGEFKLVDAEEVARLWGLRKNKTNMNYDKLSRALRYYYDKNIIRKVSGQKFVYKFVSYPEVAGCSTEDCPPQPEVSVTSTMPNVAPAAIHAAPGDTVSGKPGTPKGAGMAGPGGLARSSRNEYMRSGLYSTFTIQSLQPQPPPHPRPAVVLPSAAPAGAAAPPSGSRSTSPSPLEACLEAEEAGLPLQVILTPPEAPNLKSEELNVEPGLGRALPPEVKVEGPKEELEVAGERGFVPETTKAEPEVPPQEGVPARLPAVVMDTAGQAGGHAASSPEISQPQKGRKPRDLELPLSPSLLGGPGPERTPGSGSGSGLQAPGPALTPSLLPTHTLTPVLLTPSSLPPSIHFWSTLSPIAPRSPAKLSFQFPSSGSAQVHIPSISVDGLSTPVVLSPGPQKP
# In short: as §1
# GABPA = molecular target: T3, GABPA (Homo sapiens, UniProt Q06546 1-454); settings: protein: recombinant; tags: N-terminal GST; dsDNA, one strand shown
# T3 sequence: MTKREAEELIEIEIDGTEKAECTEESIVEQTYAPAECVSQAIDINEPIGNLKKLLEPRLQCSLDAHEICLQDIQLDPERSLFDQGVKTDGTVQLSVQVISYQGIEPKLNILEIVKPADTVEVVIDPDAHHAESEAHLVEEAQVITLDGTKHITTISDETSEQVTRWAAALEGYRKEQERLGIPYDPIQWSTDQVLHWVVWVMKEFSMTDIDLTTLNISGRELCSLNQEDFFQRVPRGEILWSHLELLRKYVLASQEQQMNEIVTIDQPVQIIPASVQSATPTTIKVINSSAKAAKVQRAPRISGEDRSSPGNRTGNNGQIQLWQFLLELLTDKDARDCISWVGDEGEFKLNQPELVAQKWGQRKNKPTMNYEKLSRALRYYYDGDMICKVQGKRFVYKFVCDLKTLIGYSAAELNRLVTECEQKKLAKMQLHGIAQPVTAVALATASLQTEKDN
# In short: as §1
# ERG = molecular target: T4, ERG (Homo sapiens, UniProt P11308 1-479); settings: protein: recombinant; tags: N-terminal GST; dsDNA, one strand shown
# T4 sequence: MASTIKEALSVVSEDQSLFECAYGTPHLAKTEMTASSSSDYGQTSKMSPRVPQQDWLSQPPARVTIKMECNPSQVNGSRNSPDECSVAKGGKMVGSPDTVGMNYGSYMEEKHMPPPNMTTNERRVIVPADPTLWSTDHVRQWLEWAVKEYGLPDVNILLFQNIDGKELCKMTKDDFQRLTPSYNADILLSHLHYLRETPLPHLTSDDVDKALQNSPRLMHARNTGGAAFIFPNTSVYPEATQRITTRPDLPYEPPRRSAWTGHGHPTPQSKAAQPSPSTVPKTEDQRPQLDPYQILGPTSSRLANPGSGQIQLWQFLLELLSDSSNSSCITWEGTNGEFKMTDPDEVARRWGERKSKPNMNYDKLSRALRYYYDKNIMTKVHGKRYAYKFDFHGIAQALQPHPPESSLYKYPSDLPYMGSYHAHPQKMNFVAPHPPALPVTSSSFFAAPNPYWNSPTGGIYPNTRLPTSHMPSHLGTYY
# In short: as §1
# ELF1 = ELF1 (Homo sapiens, UniProt P32519 1-619); settings: protein: recombinant; tags: N-terminal GST; dsDNA, one strand shown
# Sequence of ELF1 (P32519 whole entry): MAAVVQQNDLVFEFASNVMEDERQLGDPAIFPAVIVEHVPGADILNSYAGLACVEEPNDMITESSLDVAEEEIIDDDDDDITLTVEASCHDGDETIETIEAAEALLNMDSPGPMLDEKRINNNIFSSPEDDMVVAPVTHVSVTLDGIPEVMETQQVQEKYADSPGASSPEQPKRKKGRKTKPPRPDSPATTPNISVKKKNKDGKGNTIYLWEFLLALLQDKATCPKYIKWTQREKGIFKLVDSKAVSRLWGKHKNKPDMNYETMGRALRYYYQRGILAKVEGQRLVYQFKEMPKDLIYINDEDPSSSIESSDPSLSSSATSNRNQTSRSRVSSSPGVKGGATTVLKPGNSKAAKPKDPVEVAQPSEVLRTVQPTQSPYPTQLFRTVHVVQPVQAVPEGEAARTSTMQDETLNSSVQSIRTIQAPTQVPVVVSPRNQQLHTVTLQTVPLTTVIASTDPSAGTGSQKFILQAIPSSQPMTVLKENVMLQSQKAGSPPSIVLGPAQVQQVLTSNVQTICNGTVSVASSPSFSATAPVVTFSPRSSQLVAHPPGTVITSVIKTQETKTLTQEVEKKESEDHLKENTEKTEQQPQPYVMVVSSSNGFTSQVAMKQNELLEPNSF
# In short: as §1
# EHF = molecular target: T5, EHF (Homo sapiens, UniProt Q9NZC4 1-300); settings: protein: recombinant; tags: N-terminal GST; dsDNA, one strand shown
# T5 sequence: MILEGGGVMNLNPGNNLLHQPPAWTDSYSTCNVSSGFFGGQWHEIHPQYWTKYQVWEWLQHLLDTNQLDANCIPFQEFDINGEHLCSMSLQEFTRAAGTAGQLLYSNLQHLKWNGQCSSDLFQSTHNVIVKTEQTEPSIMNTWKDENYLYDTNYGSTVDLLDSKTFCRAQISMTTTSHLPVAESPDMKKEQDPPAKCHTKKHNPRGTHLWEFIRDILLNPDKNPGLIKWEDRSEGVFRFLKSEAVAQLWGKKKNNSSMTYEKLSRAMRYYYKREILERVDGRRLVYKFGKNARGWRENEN
# In short: as §1
# SPI1 = SPI1 (Homo sapiens, UniProt P17947 1-270); settings: protein: recombinant; tags: N-terminal GST; dsDNA, one strand shown
# In short: as §1
# SPIB = SPIB (Homo sapiens, UniProt Q01892 1-262); settings: protein: recombinant; tags: N-terminal GST; dsDNA, one strand shown
# Sequence of SPIB (Q01892 whole entry): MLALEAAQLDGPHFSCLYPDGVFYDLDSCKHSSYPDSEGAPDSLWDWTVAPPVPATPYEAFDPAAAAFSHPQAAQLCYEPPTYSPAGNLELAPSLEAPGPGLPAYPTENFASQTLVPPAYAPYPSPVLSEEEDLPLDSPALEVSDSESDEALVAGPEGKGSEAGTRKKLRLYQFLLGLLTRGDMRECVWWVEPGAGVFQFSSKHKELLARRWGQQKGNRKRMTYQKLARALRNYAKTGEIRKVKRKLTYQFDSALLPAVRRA
# In short: as §1
# ELK3 = molecular target: T6, ELK3 (Homo sapiens, UniProt P41970 1-407); settings: protein: recombinant; tags: N-terminal GST; dsDNA, one strand shown
# T6 sequence: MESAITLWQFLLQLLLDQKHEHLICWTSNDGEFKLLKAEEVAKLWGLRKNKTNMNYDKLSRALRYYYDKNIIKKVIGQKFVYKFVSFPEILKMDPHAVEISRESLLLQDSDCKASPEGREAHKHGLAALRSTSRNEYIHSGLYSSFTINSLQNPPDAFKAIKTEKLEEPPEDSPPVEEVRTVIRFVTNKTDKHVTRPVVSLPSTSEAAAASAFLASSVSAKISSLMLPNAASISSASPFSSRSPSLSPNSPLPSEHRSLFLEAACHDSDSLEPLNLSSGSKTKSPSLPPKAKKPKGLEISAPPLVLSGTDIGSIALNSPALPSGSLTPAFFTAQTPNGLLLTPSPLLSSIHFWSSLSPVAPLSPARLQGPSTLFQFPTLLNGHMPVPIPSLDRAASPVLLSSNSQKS
# In short: as §1
# FEV = molecular target: T7, FEV (Homo sapiens, UniProt Q99581 1-238); settings: protein: recombinant; tags: N-terminal GST; dsDNA, one strand shown
# T7 sequence: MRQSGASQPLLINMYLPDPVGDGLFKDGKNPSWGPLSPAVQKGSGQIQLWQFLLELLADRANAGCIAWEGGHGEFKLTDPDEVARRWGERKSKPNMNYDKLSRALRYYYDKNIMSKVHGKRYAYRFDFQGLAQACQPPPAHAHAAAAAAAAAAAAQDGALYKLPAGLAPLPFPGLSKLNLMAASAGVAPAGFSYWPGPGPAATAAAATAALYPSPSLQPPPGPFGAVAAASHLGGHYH
# In short: as §1
# ETV5 = ETV5 (Homo sapiens, UniProt P41161 1-510); settings: protein: recombinant; tags: N-terminal GST; dsDNA, one strand shown
# Sequence of ETV5 (P41161 whole entry): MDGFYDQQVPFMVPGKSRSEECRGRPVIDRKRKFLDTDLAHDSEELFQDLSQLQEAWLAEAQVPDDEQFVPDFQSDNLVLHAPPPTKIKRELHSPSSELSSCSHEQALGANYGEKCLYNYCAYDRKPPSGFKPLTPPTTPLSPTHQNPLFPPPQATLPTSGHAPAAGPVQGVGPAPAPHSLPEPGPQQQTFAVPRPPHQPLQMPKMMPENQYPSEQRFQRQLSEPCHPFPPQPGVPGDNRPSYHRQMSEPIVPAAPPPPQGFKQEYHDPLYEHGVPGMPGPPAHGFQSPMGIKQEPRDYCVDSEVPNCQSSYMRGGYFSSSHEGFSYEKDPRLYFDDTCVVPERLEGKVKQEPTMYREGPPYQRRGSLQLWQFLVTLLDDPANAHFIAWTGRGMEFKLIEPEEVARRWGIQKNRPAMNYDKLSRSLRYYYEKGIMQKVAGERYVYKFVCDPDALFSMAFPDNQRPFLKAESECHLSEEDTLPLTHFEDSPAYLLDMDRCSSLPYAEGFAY
# In short: as §1
# HSF1 = HSF1 (Homo sapiens, UniProt Q00613 1-529); settings: protein: recombinant; tags: N-terminal GST; chain copies: 3; dsDNA, one strand shown
# Sequence of HSF1 (Q00613 whole entry): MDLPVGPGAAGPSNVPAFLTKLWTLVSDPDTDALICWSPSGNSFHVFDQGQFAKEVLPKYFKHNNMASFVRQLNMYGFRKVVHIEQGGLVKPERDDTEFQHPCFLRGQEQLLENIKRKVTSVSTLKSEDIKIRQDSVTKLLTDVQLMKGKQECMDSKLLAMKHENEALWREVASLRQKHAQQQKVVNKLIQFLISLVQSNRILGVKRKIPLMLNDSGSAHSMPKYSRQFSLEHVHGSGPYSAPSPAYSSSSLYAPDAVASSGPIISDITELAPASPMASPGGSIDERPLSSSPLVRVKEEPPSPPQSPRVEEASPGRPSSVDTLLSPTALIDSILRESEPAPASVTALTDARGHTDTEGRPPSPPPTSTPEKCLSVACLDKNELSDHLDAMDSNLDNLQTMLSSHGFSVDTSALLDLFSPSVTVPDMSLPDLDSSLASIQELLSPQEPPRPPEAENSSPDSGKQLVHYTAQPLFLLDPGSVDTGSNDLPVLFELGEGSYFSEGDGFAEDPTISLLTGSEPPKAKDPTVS
# In short: as §1
# SPIC = molecular target: T8, SPIC (Homo sapiens, UniProt Q8N5J4 1-248); settings: protein: recombinant; tags: N-terminal GST; dsDNA, one strand shown
# T8 sequence: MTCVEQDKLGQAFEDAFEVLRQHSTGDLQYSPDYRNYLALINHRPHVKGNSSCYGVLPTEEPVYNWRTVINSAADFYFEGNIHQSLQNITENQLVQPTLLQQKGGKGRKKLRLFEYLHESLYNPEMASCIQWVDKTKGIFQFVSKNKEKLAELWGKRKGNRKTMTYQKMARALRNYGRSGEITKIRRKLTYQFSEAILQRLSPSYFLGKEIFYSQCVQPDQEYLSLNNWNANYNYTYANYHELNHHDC
# In short: as §1
# ELF4 = ELF4 (Homo sapiens, UniProt Q99607 1-663); settings: protein: recombinant; tags: N-terminal GST; dsDNA, one strand shown
# Sequence of ELF4 (Q99607 whole entry): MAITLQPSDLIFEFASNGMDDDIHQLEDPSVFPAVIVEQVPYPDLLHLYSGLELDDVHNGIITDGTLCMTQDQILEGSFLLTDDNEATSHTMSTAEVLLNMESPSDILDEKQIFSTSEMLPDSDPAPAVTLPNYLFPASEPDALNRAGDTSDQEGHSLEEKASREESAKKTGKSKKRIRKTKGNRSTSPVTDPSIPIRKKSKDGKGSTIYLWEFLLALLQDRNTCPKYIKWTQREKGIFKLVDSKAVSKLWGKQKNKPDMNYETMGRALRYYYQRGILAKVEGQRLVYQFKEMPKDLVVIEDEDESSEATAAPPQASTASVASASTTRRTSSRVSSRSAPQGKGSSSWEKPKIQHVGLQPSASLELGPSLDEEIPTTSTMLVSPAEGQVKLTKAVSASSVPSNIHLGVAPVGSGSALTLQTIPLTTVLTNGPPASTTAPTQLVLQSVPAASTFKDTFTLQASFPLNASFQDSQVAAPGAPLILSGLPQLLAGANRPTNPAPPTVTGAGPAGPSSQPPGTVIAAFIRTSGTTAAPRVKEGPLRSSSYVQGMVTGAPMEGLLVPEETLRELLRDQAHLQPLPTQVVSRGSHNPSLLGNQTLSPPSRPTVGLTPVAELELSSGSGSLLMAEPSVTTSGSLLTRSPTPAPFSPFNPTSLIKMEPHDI
# In short: as §1
# ELK4 = molecular target: T9, ELK4 (Homo sapiens, UniProt P28324-2 1-405); settings: protein: recombinant; tags: N-terminal GST; dsDNA, one strand shown
# T9 sequence: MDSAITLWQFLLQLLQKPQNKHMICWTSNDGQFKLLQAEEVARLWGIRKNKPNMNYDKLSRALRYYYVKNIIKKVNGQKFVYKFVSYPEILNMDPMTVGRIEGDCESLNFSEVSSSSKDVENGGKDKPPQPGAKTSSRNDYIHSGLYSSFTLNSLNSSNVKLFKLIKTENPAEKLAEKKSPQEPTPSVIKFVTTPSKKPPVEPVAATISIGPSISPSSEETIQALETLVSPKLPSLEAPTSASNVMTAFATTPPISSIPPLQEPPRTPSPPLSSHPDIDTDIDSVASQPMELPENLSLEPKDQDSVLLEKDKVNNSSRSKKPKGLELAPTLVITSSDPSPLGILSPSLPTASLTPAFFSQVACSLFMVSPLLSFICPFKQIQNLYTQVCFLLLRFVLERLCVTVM
# In short: as §1
# ETV2 = molecular target: T10, ETV2 (Homo sapiens, UniProt O00321 1-342); settings: protein: recombinant; tags: N-terminal GST; dsDNA, one strand shown
# T10 sequence: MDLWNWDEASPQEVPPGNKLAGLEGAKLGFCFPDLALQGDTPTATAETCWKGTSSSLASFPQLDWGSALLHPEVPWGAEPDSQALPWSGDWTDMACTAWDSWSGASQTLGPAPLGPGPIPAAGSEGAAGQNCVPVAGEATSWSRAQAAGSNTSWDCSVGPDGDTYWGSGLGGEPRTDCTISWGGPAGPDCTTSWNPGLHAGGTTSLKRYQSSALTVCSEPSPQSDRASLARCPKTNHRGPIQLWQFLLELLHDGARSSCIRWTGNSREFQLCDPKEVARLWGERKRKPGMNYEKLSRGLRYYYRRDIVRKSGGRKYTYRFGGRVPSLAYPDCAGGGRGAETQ
# In short: as §1
# ELF3 = molecular target: T11, ELF3 (Homo sapiens, UniProt P78545 1-371); settings: protein: recombinant; tags: N-terminal GST; dsDNA, one strand shown
# T11 sequence: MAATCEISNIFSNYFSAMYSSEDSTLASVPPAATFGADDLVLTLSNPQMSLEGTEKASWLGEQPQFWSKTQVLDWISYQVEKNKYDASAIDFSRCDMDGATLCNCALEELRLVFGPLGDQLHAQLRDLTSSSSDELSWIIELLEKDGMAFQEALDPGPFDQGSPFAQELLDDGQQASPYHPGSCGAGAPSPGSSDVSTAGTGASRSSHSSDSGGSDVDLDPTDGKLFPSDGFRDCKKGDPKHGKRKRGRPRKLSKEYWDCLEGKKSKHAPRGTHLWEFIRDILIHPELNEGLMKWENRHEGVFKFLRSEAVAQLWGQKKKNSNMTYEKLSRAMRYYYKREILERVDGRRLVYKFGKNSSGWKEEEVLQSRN
# In short: as §1
# CRX = CRX (Homo sapiens, UniProt O43186 1-299); settings: protein: recombinant; tags: N-terminal GST; dsDNA, one strand shown
# Sequence of CRX (O43186 whole entry): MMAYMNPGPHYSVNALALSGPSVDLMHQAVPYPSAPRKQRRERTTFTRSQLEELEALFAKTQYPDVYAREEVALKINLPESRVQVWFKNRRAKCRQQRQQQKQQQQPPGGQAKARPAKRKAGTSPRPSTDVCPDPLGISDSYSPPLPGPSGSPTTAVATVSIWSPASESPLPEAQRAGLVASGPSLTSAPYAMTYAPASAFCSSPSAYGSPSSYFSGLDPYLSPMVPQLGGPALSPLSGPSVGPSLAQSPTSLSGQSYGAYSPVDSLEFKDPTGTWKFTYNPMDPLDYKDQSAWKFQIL
# In short: as §1
# ETV1 = ETV1 (Homo sapiens, UniProt P50549 1-477); settings: protein: recombinant; tags: N-terminal GST; dsDNA, one strand shown
# Sequence of ETV1 (P50549 whole entry): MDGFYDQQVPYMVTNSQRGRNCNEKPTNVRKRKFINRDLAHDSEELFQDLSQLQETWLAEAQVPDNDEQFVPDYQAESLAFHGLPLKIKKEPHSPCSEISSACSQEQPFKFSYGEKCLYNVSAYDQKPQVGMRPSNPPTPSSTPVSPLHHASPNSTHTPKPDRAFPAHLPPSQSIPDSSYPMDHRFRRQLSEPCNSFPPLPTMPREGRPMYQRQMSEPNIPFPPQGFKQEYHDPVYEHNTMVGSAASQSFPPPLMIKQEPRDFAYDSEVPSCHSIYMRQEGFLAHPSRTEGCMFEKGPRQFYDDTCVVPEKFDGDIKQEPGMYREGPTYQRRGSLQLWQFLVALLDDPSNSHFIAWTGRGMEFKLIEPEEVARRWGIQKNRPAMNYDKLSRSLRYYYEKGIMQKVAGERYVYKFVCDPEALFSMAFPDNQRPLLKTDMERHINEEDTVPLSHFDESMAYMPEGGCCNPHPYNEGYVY
# In short: as §1
sequence,measurement,setting,value
TAATAG,binding signal,FLI1,"1.24 fold enrichment (6-mer frequency, TF over GST control)"
same,binding signal,ELK1,"1.15 fold enrichment (6-mer frequency, TF over GST control)"
same,binding signal,GABPA,"1.09 fold enrichment (6-mer frequency, TF over GST control)"
same,binding signal,ERG,"1.11 fold enrichment (6-mer frequency, TF over GST control)"
same,binding signal,ELF1,"1.2 fold enrichment (6-mer frequency, TF over GST control)"
same,binding signal,EHF,"1.25 fold enrichment (6-mer frequency, TF over GST control)"
same,binding signal,SPI1,"1.2 fold enrichment (6-mer frequency, TF over GST control)"
same,binding signal,SPIB,"1.29 fold enrichment (6-mer frequency, TF over GST control)"
same,binding signal,ELK3,"1.06 fold enrichment (6-mer frequency, TF over GST control)"
same,binding signal,FEV,"1.18 fold enrichment (6-mer frequency, TF over GST control)"
same,binding signal,ETV5,"1.21 fold enrichment (6-mer frequency, TF over GST control)"
same,binding signal,HSF1,"1.54 fold enrichment (6-mer frequency, TF over GST control)"
same,binding signal,SPIC,"1.39 fold enrichment (6-mer frequency, TF over GST control)"
same,binding signal,ELF4,"1.15 fold enrichment (6-mer frequency, TF over GST control)"
same,binding signal,ELK4,"1.19 fold enrichment (6-mer frequency, TF over GST control)"
same,binding signal,ETV2,"1.02 fold enrichment (6-mer frequency, TF over GST control)"
same,binding signal,ELF3,"1.06 fold enrichment (6-mer frequency, TF over GST control)"
same,binding signal,CRX,"1.94 fold enrichment (6-mer frequency, TF over GST control)"
same,binding signal,ETV1,"1.22 fold enrichment (6-mer frequency, TF over GST control)"
